In ChEMBL document CHEMBL1961873, “Compounds: GSK PKIS; Assays: Nanosyn kinase panel” (2012) one finds inhibition data, which are given here for three molecules.

Assay [1] deals with Tyrosine-protein kinase SYK (Homo sapiens) (UniProt P43405). Particulars: at 1 µM.
The target of assay [2] is T1, Tyrosine-protein kinase Tec (Homo sapiens) (UniProt P42680).
T1 sequence (whole entry): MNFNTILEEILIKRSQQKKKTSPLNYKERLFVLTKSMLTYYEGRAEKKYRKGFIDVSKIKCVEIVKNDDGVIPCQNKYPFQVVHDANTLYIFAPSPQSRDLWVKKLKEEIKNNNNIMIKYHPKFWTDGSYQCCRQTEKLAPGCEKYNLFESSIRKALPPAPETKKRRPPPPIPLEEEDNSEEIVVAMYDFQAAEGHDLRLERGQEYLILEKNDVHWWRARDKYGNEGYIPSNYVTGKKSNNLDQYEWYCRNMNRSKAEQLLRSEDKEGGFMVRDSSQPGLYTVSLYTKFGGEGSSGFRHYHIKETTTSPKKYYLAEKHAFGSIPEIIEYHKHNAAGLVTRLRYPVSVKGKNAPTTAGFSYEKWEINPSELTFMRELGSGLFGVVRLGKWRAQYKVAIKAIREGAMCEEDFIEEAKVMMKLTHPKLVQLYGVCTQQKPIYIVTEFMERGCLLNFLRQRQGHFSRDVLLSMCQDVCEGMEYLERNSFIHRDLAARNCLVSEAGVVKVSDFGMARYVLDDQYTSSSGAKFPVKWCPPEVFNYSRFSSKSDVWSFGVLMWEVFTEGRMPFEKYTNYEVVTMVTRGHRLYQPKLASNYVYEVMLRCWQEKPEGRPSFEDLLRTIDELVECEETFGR
Particulars: at 0.1 µM.

For assay [3], the target named is T1, Tyrosine-protein kinase Tec (Homo sapiens). Particulars: at 1 µM.
Assay [4] addresses Angiopoietin-1 receptor (Homo sapiens) (UniProt Q02763). Particulars: at 0.1 µM.
Assay [5] has the same target. As to conditions: at 1 µM.
The target in assay [6] is T2, Non-receptor tyrosine-protein kinase TNK1 (Homo sapiens) (UniProt Q13470).
T2 sequence (whole entry): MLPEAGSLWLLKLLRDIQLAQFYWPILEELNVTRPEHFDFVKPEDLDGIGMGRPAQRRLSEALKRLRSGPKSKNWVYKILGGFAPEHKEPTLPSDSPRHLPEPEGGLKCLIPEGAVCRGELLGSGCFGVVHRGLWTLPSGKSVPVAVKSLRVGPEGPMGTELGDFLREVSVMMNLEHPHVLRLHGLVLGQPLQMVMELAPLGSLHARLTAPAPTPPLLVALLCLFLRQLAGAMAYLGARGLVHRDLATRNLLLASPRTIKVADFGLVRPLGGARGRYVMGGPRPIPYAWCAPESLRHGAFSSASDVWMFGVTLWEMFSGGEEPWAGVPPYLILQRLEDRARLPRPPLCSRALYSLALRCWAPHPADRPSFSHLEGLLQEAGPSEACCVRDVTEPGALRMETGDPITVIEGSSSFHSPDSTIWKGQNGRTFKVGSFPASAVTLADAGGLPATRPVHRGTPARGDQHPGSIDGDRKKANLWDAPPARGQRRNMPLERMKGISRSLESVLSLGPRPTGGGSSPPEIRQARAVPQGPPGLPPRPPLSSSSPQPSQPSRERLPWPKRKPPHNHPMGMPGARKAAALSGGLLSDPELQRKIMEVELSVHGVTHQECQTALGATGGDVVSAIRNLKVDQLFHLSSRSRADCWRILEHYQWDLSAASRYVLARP
Particulars: at 0.1 µM.

In assay [7] the target is T2, Non-receptor tyrosine-protein kinase TNK1 (Homo sapiens). As to conditions: at 1 µM.
The target in assay [8] is Activated CDC42 kinase 1 (Homo sapiens) (UniProt Q07912). As to conditions: at 0.1 µM.
Assay [9] shares this target. As to conditions: at 1 µM.
Assay [10] addresses High affinity nerve growth factor receptor (Homo sapiens) (UniProt P04629). As to conditions: at 0.1 µM.
The target is the same in assay [11]. Particulars: at 1 µM.
Assay [12] has as its target BDNF/NT-3 growth factors receptor (Homo sapiens) (UniProt Q16620). Particulars: at 0.1 µM.
Assay [13] has the same target. As to conditions: at 1 µM.
The target in assay [14] is NT-3 growth factor receptor (Homo sapiens) (UniProt Q16288). Particulars: at 0.1 µM.
For assay [15] the target is unchanged. As to conditions: at 1 µM.
For assay [16], the target named is T3, Tyrosine-protein kinase TXK (Homo sapiens) (UniProt P42681).
T3 sequence (whole entry): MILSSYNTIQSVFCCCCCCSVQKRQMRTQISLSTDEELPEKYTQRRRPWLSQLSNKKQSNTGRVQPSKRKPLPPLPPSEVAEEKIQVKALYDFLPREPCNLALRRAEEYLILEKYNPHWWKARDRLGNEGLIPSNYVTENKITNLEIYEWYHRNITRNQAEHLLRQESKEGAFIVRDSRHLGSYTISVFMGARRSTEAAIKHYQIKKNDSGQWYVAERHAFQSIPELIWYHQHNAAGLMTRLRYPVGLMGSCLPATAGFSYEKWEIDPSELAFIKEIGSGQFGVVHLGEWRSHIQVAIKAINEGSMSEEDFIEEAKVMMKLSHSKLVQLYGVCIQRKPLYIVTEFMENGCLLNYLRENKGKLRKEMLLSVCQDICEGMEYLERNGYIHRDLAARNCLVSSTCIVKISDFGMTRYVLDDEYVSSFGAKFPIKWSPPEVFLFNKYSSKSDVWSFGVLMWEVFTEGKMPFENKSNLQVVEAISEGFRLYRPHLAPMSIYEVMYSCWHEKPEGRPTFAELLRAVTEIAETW
Particulars: at 0.1 µM.

Assay [17] deals with T3, Tyrosine-protein kinase TXK (Homo sapiens). Particulars: at 1 µM.
Assay [18] deals with Non-receptor tyrosine-protein kinase TYK2 (Homo sapiens) (UniProt P29597). Particulars: at 0.1 µM.
For assay [19], the target named is T4, Dual specificity protein kinase TTK (Homo sapiens) (UniProt P33981).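 Note: reported figures are mean TTK inhibition at 1 µM.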
T4 sequence (whole entry): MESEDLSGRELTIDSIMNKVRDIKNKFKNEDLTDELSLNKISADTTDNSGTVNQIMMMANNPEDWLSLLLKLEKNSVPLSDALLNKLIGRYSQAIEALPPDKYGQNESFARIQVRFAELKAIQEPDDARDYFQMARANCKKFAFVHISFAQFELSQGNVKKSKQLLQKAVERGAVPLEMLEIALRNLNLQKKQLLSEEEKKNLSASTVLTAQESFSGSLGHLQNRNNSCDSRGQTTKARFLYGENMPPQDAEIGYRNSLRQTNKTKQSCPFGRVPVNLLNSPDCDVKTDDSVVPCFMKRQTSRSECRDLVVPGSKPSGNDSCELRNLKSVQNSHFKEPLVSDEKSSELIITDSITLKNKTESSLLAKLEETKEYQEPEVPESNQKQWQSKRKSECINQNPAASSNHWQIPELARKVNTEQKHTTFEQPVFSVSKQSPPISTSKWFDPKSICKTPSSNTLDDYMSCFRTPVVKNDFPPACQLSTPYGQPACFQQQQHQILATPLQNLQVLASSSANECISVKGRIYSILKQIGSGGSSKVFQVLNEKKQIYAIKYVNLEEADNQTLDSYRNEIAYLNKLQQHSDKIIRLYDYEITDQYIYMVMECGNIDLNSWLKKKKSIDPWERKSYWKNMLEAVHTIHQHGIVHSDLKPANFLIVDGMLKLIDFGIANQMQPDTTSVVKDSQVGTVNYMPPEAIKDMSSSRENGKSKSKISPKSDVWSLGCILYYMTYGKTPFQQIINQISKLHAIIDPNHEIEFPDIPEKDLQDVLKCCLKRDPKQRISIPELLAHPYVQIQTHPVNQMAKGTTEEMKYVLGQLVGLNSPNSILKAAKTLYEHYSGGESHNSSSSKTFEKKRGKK
Particulars: at 1 µM.

The target in assay [20] is T5, Aurora kinase A (Homo sapiens) (UniProt O14965).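 Note: each reported value is a mean percent inhibition of Aurora-A.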
T5 sequence (whole entry): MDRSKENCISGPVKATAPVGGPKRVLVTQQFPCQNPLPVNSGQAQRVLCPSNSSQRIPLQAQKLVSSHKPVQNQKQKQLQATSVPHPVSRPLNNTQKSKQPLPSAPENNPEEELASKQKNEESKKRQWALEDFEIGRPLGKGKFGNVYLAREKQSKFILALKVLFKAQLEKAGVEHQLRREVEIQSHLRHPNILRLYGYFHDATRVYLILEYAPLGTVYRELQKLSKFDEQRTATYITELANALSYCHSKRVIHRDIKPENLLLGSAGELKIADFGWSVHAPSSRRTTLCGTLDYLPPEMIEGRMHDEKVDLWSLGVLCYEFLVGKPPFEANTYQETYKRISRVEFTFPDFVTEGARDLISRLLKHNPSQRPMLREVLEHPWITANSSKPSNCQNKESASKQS
Particulars: at 0.1 µM.

Each structure is given as a SMILES string.

High affinity nerve growth factor receptor (Homo sapiens), sequence (P04629 33-796 limits assumed): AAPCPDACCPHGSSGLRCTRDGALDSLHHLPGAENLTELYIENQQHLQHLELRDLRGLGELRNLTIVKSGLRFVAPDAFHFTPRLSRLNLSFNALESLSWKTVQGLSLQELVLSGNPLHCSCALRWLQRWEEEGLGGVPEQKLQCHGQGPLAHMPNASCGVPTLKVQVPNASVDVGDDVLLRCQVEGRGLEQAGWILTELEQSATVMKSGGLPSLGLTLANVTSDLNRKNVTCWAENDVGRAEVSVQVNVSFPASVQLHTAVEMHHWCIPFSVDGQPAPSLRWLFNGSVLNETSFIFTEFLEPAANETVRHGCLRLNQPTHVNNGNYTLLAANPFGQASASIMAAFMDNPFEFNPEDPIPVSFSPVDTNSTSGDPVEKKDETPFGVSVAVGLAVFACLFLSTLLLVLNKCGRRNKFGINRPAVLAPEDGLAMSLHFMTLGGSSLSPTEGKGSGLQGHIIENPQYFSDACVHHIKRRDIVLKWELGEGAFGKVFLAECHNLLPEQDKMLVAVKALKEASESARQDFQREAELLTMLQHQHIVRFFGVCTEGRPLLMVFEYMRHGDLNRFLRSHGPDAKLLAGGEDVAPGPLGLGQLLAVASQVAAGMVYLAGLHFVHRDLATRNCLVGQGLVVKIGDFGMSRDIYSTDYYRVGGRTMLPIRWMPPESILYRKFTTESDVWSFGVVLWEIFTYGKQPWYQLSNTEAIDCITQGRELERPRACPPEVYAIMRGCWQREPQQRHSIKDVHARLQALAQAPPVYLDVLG
Non-receptor tyrosine-protein kinase TYK2 (Homo sapiens), sequence (P29597 whole entry): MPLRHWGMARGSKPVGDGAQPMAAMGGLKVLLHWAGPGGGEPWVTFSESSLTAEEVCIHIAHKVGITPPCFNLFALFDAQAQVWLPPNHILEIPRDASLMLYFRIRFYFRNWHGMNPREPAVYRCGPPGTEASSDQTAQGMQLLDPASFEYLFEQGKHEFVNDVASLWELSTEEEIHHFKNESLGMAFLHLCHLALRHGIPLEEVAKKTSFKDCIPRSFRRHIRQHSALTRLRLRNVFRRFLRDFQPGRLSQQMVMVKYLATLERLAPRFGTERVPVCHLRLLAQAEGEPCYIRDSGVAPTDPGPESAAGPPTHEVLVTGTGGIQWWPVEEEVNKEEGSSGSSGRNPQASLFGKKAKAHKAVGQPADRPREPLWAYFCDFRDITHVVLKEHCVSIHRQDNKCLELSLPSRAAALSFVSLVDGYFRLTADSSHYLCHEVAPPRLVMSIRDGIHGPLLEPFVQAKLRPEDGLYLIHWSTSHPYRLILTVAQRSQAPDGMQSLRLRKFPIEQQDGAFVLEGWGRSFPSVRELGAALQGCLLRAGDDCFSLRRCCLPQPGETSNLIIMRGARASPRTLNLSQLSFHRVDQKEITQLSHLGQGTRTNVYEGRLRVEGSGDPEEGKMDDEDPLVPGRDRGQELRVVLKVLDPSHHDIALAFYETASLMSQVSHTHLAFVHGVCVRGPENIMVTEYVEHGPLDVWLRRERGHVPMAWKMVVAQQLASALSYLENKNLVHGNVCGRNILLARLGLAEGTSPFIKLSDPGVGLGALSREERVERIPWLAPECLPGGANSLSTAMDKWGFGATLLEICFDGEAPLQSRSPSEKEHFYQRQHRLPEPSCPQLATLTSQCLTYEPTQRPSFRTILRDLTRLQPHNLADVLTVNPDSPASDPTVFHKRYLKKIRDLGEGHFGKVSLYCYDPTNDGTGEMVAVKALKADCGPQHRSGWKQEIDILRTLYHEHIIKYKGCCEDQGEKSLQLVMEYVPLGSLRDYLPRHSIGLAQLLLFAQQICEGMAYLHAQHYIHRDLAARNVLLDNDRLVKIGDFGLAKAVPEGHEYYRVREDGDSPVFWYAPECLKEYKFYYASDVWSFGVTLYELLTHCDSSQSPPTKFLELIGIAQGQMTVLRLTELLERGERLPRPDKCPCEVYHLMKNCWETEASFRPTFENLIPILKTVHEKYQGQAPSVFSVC
BDNF/NT-3 growth factors receptor (Homo sapiens), sequence (Q16620 32-822 limits assumed): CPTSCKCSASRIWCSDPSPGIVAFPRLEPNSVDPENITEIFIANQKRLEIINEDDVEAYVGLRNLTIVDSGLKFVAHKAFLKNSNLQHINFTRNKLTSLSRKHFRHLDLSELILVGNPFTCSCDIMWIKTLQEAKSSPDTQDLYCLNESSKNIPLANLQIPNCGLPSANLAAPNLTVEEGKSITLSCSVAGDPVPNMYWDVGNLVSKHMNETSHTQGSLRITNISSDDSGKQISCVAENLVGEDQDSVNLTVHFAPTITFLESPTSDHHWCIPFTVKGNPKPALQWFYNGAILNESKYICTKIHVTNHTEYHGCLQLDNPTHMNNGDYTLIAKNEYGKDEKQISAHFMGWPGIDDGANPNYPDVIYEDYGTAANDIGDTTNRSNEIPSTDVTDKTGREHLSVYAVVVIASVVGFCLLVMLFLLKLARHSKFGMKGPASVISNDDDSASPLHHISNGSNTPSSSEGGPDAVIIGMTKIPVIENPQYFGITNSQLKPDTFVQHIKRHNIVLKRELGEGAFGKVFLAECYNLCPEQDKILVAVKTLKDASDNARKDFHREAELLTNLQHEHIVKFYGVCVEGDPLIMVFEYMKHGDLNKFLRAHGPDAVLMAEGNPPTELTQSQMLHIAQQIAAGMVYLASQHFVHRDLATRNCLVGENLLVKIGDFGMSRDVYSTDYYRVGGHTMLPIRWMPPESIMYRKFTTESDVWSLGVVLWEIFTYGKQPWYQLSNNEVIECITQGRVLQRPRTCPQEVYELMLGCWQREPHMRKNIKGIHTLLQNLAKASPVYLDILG
NT-3 growth factor receptor (Homo sapiens), sequence (Q16288 32-839 limits assumed): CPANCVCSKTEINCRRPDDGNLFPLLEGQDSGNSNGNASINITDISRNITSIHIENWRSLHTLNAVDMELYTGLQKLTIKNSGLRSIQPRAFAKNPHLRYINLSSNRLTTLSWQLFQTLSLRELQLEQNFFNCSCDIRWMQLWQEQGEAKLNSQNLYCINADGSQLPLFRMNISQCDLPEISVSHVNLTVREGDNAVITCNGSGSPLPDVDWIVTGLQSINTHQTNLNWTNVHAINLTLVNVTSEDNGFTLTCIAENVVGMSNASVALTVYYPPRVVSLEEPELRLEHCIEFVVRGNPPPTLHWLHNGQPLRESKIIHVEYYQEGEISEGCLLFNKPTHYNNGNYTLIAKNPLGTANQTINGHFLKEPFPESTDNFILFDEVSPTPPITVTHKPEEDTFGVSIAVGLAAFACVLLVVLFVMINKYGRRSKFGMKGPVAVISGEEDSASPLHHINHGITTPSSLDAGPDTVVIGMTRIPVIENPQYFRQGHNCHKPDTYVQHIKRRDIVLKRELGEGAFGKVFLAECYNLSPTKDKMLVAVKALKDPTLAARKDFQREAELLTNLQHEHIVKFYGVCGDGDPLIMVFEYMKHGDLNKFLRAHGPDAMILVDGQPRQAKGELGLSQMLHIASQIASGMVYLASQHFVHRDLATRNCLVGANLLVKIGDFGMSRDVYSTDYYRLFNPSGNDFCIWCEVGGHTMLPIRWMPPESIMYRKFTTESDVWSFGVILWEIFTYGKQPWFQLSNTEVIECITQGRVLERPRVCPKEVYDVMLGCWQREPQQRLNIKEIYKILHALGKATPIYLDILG
Activated CDC42 kinase 1 (Homo sapiens), sequence (Q07912 whole entry, looked up): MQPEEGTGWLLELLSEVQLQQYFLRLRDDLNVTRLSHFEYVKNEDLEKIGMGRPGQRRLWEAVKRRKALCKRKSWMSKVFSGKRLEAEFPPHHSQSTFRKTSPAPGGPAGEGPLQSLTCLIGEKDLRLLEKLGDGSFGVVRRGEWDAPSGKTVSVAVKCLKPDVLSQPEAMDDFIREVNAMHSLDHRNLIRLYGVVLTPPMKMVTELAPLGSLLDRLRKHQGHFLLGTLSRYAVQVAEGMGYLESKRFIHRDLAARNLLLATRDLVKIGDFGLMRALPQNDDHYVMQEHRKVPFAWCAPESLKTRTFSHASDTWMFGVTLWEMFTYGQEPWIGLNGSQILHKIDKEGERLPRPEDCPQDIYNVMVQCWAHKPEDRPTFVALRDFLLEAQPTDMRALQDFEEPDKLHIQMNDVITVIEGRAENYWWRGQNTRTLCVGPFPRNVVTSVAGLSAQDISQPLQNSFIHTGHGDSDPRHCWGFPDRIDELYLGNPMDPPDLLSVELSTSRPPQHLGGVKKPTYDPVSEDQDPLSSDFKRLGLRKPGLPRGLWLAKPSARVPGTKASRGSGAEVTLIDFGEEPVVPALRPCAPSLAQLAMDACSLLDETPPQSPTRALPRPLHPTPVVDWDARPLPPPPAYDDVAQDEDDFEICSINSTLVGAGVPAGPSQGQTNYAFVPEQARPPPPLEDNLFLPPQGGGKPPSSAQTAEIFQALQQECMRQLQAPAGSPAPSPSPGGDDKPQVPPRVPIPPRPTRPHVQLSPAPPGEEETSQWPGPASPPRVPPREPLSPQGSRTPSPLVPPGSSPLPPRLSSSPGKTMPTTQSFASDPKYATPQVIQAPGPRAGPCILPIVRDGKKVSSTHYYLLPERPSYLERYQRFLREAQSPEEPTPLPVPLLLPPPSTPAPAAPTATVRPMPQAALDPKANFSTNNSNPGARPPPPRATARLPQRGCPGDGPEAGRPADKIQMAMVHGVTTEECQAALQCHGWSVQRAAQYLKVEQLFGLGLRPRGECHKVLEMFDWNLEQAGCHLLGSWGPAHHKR

`CN(C)CCCn1c(-c2nonc2N)nc2cnccc21`: the inhibition (usually the relative decrease from the control value, in per cent) in assay [1] amounted to 0.37%; in [2] it was 4%; in assay [3], 4.06%; in [4] it was 0.92%; in assay [5] it was 1.59%; in [6], 1.08%. The inhibition is -3.93% in assay [7]; 0.54% in assay [8]; 0.77% in assay [9]; 1.3% in assay [10]; 3.29% in assay [11]; -0.15% in assay [12]. The inhibition in [13] was 3.55%; in assay [14] it was -0.01%; in [15], 3.2%; in assay [16], 3.61%; in [17], 4.3%; in assay [18] it was -2.99%. In addition, the inhibition in [19] is 0.63%; in assay [20], 3.15%.
`O=C1Nc2ccccc2/C1=C/Nc1ccc2[nH]c(=O)[nH]c2c1`: the inhibition was -5.15% in [1]; 9.34% in assay [2]; 13.8% in assay [3]; 5.76% in assay [4]; 9.19% in assay [5]; 4.65% in assay [6]. For the same molecule, the inhibition in assay [7] turned out to be 21.3%; in assay [8], 1.41%; in assay [9], 4.86%; in [10] it was 11.6%; in assay [11], 53.9%; in [12] it was 26.2%. Also, the inhibition in assay [13] was 72.7%; in assay [14] it was 26.2%; in assay [15], 74.2%; in assay [16], 6.68%; in assay [17], 7.08%; in assay [18], -6.64%. Further, the inhibition was determined as 38.8% in assay [19] and 6.9% in assay [20].
`CCS(=O)(=O)c1ccc(OC)c(Nc2nccc(N(C)c3ccc4c(C)n[nH]c4c3)n2)c1`: the inhibition was -6.17% in assay [1]; 4.3% in assay [2]; 27% in assay [3]; 6.69% in [4]; 46.3% in [5]; 40% in assay [6]. Also, the inhibition in assay [7] was 82.5%; in assay [8], 2.32%; in assay [9], 22.8%; in assay [10], 2.86%; in assay [11] it was 11.7%; in assay [12], 5.19%. Besides, the inhibition is 14.1% in assay [13]; 4.34% in [14]; 17.5% in [15]; 1.6% in assay [16]; 26.2% in assay [17]; -6.13% in [18]. The inhibition came out at 11.9% in [19] and 4.98% in [20].
